Measurements from PubChem BioAssay AID1508600 (Functional Genomics Laboratory (NCATS/FGL), 2020).
About 3,700 (7%) of roughly 53,000 sequences were called active. This is one part of a sample in which actives are shown more often than they occur. A number with no mark means an inactive call.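 Rule for the calls: active = gene knockdowns whose robust z-score for IL-1 alpha signal is at least 2 or at most -2, so actives lie on both sides; inactive = the rest.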

Test: Components of the Cytosolic LPS Sensing Pathway: Gene Identification via Genome-wide siRNA Screen;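 note: robust z of the log signal after scaling to non-targeting control siRNA wells of the plate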
Conditions: RAW264.7 macrophages, IL-1a HTRF, actives lie on both sides, screened at 100 nM (by protocol), cells primed 5 h with Pam3CSK4 first
In short: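 Using IL-1a HTRF as read-out, the screen measured release from RAW264.7 cells after 48h siRNA knockdown (100 nM), 5 h Pam3CSK4 priming and 24 h cytosolic LipidA. Values were expressed relative to negative-control wells as robust z-scores.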

Sequence | z-score
GCCUGGUCUCACUAUGUAGTT against Hpvc2 | 0.129
GCUGUUCGUGAGGAUAACCTT against Yipf1 | 1.2
GGUGGACUCAUUCUAAUACTT against Nudt1 | -1.06
GCGUGUUGUGAUGUCACCUTT against Cisd1 | -0.0193
CCAAAUGUAACUGGUGUAATT against Aif1l | -0.69
CCAAGUUUAACAUCCAGGGTT against Pfkm | -0.126
GGUUGCUGGAUGUCAUCUCTT against Hpn | -2.05 (active)
GCCCACACUUGCUAAUGAATT against Ppp1r26 | 0.468
GGAAGUGGAGGAAAAGAAGTT against Pdcd7 | -2.52 (active)
GGGAAUUAUGGGCUUACCGTT against 4931414P19Rik | -0.414
CCUGUAAGAACCUUGCCUATT against Sytl3 | 0.733
CCAAAAGUGGAGAGCGACATT against Cnrip1 | -1.32
CGGAUUAGUAUAAAUGUAGTT against Prss16 | -0.109
GGUGAUGCUUCUUGGAGACTT against Rab37 | -0.59
GUUCCACUACUUCUGCUCCTT against Olfr583 | 0.41
GGUCAUGGAAGAAGCAAAGTT against Sltm | 2.08 (active)
GGCACUCCUGAUGUUCUCUTT against Cyb561d2 | -2.96 (active)
GGAAUUUCAGGAGAUACUGTT against C1qtnf12 | -1.04
GGUCCCAGCAUGUUUACGUTT against Slc2a12 | 3.04 (active)
GGACAAGAAGAAAGAAAAGTT against Tmbim6 | -1.07
GCUCAAGGACUUACGCAACTT against Zfp668 | -1.61
GGCCUGAAGCAGCUUAUCUTT against Chad | -1.56
GCAACUGCCUAGGCUUGAUTT against Slc30a7 | 4.79 (active)

Sequence | z-score
GCUCCAGAAUAUAUUGUUCTT against Arfgap3 | 1.39
GCUUCAACCCGGUCACACUTT against Kif6 | 2.81 (active)
GGUGCUCAAAGAAUGCAUUTT against Prkar1b | 0.367
GGAGAUGGACUCACUGAUGTT against Zscan20 | -1.32
GCCCAAAAAGUGCUUGCUGTT against Tmem215 | -1.76
GGAUGAGAUCAACUUCCUCTT against Krt7 | -0.6
CAGAUCCAUCUCUUAAUGGTT against Olfr204 | 0.383
GGCAAUUACCCACCCUGUUTT against Mfsd6 | -2.57 (active)
GGAACAUAACUCUUGUAUATT against Dhx35 | -1.52
GGUGGACAAGGCAAUACAGTT against Mmp20 | 4.46 (active)
GCAUUCAGAAAUUGAGGGUTT against Sin3b | -0.0974
GGUUAUCAAACAGGUGUUGTT against Aldh3b1 | 2.22 (active)
AGACCUUGAGAACAUUCUUTT against Nkx2-6 | 0.925
GGUGGAGGAACGAAAGUUUTT against Ribc1 | 0.625
GCAACUGUUACUUCUCAACTT against Lrif1 | 0.598
GGGAUACCAUCUUUAUGGCTT against Vwa3b | -0.041
GCCUAUGUAAAUAGUGCUGTT against Mt3 | 0.549
GGUUUUAGUAAACUUCCCATT against Fam76b | -0.692
CGAGCACCUAUUCAUCAUATT against Tdo2 | 0.889
GGACUUGACCCUGUCUUUGTT against Ostm1 | 0.871
GGAUUUCUGUGGAGAUGGGTT against Cchcr1 | 0.444
GCAUAGUGACCAUGGAUAATT against Olfr807 | 0.95
GGAUCAAGAAUUAAUGUCUTT against Nes | -0.349

Sequence | z-score
GGGAUUCAGUAUAAAACACTT against Nup37 | -1.25
GGUUACUCCUUUUUCAAUGTT against Elf5 | -0.636
CCAACUCUAAUAAUAACAGTT against Slc22a26 | 3.31 (active)
GGUAUCAGACAGCUGUAACTT against Mptx1 | 0.359
GGUGAUAAAGCCAAGCAAATT against Vps4b | -0.48
CCUAAUGUUUAGAUCCAUATT against Gcm2 | 0.11
CGAGAUGUCCCAGAAUCAUTT against Wdr75 | -2.26 (active)
GCUUAGGAAUGGCGACAACTT against Vmn1r188 | -0.413
GCACAACCAAUUACGUGGCTT against Gpnmb | -0.149
GGCACACUUAAGUAAAAGUTT against Kras | -0.542
GGAGCUAUAUUCUCACCCATT against Ptpn1 | -2.06 (active)
CCCUAUCGUGAUUUAUUGGTT against C130073F10Rik | -1.33
GGACCAAGGGUUCAUAGCATT against Wdr35 | -0.137
GCUUCUAAUUGGAGAUUGCTT against Bex3 | -1.39
GGACACCUACUUGGUAUUGTT against Epor | -0.632
GGAAUUCGUAAAGAUUGCATT against Esrp2 | -0.158
GGAUCCAAGGGCAAAAGAUTT against St6galnac1 | -1.36
GGGAACCAGUACAAUUACATT against Glt8d1 | -0.755
CCUCAUUCAGAGUAUAUAGTT against Vwa3a | -0.469
GGCCAAGAAUGAUCGUUCUTT against Gabrb3 | 0.00587
GGACAGACUGAAUGAGCAGTT against Faf2 | 2.24 (active)
GCUAGGAUUGUUCACAAACTT against Spdef | -0.707
GGAAAUGACCUACGAAGAATT against Pfkfb4 | -1.26
